The test system of the assay is Salmonella enterica serovar Typhimurium 14028s. The assay can be described thus: approximate change in surviving CFU after surface colonization relative to water-only control (log10 CFU/mL change); higher = more surviving bacteria (less inhibition of surface colonization). The settings on record: not stated (Biolog proprietary concentration), surface: plastic 96-well plate, 20-24 h at 25 °C.

Structures are written as SMILES.

`CCC(=O)O` [Propionic Acid]: the “approximate change in surviving CFU (log10)” value (“approximate change … (log10)” below) (Biolog plate: PM1, Biolog well: F7) is -0.987.
With `NCC(=O)N[C@@H](CCC(=O)O)C(=O)O` [Glycyl-L-Glutamic Acid], for the setting “Biolog plate: PM1, Biolog well: G1”, the “approximate change … (log10)” value is 1.22.
As to `COC(=O)CCC(=O)O` [Mono Methyl Succinate], the “approximate change … (log10)” value (Biolog plate: PM1, Biolog well: G9) was -1.74.
For the compound `COC(=O)C(C)=O` [Methyl Pyruvate], the “approximate change … (log10)” value (Biolog plate: PM1, Biolog well: G10) came to 0.0644.
In the case of `CC(=O)C(=O)O` [Pyruvic Acid], the “approximate change … (log10)” value (Biolog plate: PM1, Biolog well: H8) was -0.494.
On to `OC[C@H]1OC(O[C@H]2[C@H](O)[C@@H](O)C(O[C@H]3[C@H](O)[C@@H](O)[C@@H](O)O[C@@H]3CO)O[C@@H]2CO)[C@H](O)[C@@H](O)[C@@H]1O` (stereo partly drawn) [Dextrin], for which, under “Biolog plate: PM2, Biolog well: A6”, the “approximate change … (log10)” value is 0.665.
Turning to `OC1OC[C@@H](O)[C@@H](O)[C@@H]1O` (stereo partly drawn) [D-Arabinose], the “approximate change … (log10)” value (Biolog plate: PM2, Biolog well: B5) is 0.408.
For the compound `CC(=O)N[C@@H](CO)[C@@H](O)[C@H](O)[C@H](O)CO` [N-Acetyl-D-Glucosaminitol], the “approximate change … (log10)” value (Biolog plate: PM2, Biolog well: D9) turned out to be 0.944.
On to `CCCCCC(=O)O` [Caproic Acid], for which the “approximate change … (log10)” value (Biolog plate: PM2, Biolog well: E2) is -0.859.
On to `O=C(O)c1ccc(O)cc1` [4-Hydroxy Benzoic Acid], for which the “approximate change … (log10)” value (Biolog plate: PM2, Biolog well: E7) was -0.58.
Turning to `C[C@@H](O)CC(=O)O` [b-Hydroxy Butyric Acid], the “approximate change … (log10)” value (Biolog plate: PM2, Biolog well: E8) is -0.215.
For `CCCC(=O)C(=O)O` [a-Keto-Valeric Acid], the “approximate change … (log10)” value (Biolog plate: PM2, Biolog well: E10) is -0.966.
Turning to `C=C(CC(=O)O)C(=O)O` [Itaconic Acid], under “Biolog plate: PM2, Biolog well: E11”, the “approximate change … (log10)” value was -3.95.
For `O=C(CO)[C@@H](O)[C@H](O)[C@@H](O)C(=O)O` [5-Keto-D-Gluconic Acid], the “approximate change … (log10)” value (Biolog plate: PM2, Biolog well: E12) was 0.708.
With `O=C(O)CCCCCCCCC(=O)O` [Sebacic Acid], the “approximate change … (log10)” value (Biolog plate: PM2, Biolog well: F8) worked out at 0.429.
Regarding `NCC(O)c1ccc(O)cc1` (racemic) [D,L-Octopamine], the “approximate change … (log10)” value (Biolog plate: PM2, Biolog well: H7) was 0.987.
On to `N` [Ammonia], for which the “approximate change … (log10)” value (Biolog plate: PM3, Biolog well: A2) came out at 0.0644.
As to `O=[N+]([O-])O` [Nitrate], the “approximate change … (log10)” value (Biolog plate: PM3, Biolog well: A4) worked out at 0.665.
Regarding `N[C@H](CCC(=O)O)C(=O)O` [D-Glutamic Acid], the “approximate change … (log10)” value (Biolog plate: PM3, Biolog well: C6) came to 0.837.
As for `O=C(O)CC[C@@H](C(=O)O)N1C(=O)c2ccccc2C1=O` [N-Phthaloyl-L-Glutamic Acid], the “approximate change … (log10)” value (Biolog plate: PM3, Biolog well: D2) is -0.343.
Turning to `CCCCCN` [N-Amylamine], the “approximate change … (log10)” value (Biolog plate: PM3, Biolog well: D6) was -0.708.
`CCN` [Ethylamine]: the “approximate change … (log10)” value (Biolog plate: PM3, Biolog well: D8) is -1.89.
With `CC(=O)N[C@@H]1C(O)O[C@H](CO)[C@@H](O)[C@@H]1O` (stereo partly drawn) [N-Acetyl-D-Mannosamine], the “approximate change … (log10)” value (Biolog plate: PM3, Biolog well: F1) came to 0.15.
In the case of `Cc1c[nH]c(=O)[nH]c1=O` [Thymine], the “approximate change … (log10)” value (Biolog plate: PM3, Biolog well: F8) was -0.58.
With `C[C@H](N)C(=O)N[C@@H](CC(=O)O)C(=O)O`, for the setting “Biolog plate: PM3, Biolog well: H1”, the “approximate change … (log10)” value turned out to be 0.58.
`OC[C@H]1OC(O)[C@H](O)[C@@H](O)[C@H]1O` (stereo partly drawn) [D-Galactose]: the “approximate change … (log10)” value (Biolog plate: PM1, Biolog well: A6) came to 1.59.
`O=C(CO)[C@@H](O)[C@H](O)[C@H](O)CO` [D-Fructose]: the “approximate change … (log10)” value (Biolog plate: PM1, Biolog well: C7) was 2.4.
For `CCC(=O)C(=O)O` [a-Keto-Butyric Acid], where the note is “Biolog plate: PM1, Biolog well: D7”, the “approximate change … (log10)” value was determined as 0.172.
With `OC[C@H]1O[C@H](O[C@H]2[C@H](O)[C@@H](O)[C@@H](O[C@H]3[C@H](O)[C@@H](O)[C@@H](O)O[C@@H]3CO)O[C@@H]2CO)[C@H](O)[C@@H](O)[C@@H]1O` [Maltotriose], where the note is “Biolog plate: PM1, Biolog well: E10”, the “approximate change … (log10)” value is 1.82.
As for `NCC(=O)N[C@@H](CC(=O)O)C(=O)O` [Glycyl-L-Aspartic Acid], the “approximate change … (log10)” value (Biolog plate: PM1, Biolog well: F1) is 0.929.
Consider `C[C@H](O)[C@@H](N)C(=O)O` [D-Threonine], for which the “approximate change … (log10)” value (Biolog plate: PM1, Biolog well: F4) came out at 0.901.
`O=C(O)CC(CC(=O)O)C(=O)O` [Tricarballylic Acid]: for the setting “Biolog plate: PM1, Biolog well: G2”, the “approximate change … (log10)” value is 1.05.
For `O=C(O)[C@H]1OC(O)[C@H](O)[C@@H](O)[C@H]1O` (stereo partly drawn) [D-Galacturonic Acid], under “Biolog plate: PM1, Biolog well: H10”, the “approximate change … (log10)” value came out at 1.09.
Consider `OC[C@H]1O[C@@H]2O[C@H]3[C@H](O)[C@@H](O)[C@@H](O[C@H]4[C@H](O)[C@@H](O)[C@@H](O[C@H]5[C@H](O)[C@@H](O)[C@@H](O[C@H]6[C@H](O)[C@@H](O)[C@@H](O[C@H]7[C@H](O)[C@@H](O)[C@@H](O[C@H]8[C@H](O)[C@@H](O)[C@@H](O[C@H]1[C@H](O)[C@H]2O)O[C@@H]8CO)O[C@@H]7CO)O[C@@H]6CO)O[C@@H]5CO)O[C@@H]4CO)O[C@@H]3CO` [b-Cyclodextrin], for which the “approximate change … (log10)” value (Biolog plate: PM2, Biolog well: A4) came out at 1.01.
As for `OC[C@@H](O)C(O)[C@H](O)CO` [D-Arabitol], the “approximate change … (log10)” value (Biolog plate: PM2, Biolog well: B6) came out at 1.37.
Turning to `C[C@@H](O)[C@H](O)[C@H](O)[C@@H](O)C=O` [D-Fucose], the “approximate change … (log10)” value (Biolog plate: PM2, Biolog well: B11) is -0.408.
As for `OC[C@@H](O)[C@@H](O[C@@H]1O[C@H](CO)[C@H](O)[C@H](O)[C@H]1O)[C@H](O)[C@@H](O)CO` [Lactitol], the “approximate change … (log10)” value (Biolog plate: PM2, Biolog well: C3) stood at 1.05.
For `OC[C@H]1O[C@@](CO)(O[C@H]2O[C@H](CO)[C@@H](O)[C@H](O)[C@H]2O)[C@@H](O[C@H]2O[C@H](CO)[C@@H](O)[C@H](O)[C@H]2O)[C@@H]1O` [D-Melezitose], the “approximate change … (log10)” value (Biolog plate: PM2, Biolog well: C4) turned out to be 1.16.
On to `CO[C@@H]1O[C@H](CO)[C@@H](O)[C@H](O)[C@H]1O` [b-Methyl-D-Glucoside], for which, where the note is “Biolog plate: PM2, Biolog well: C7”, the “approximate change … (log10)” value was determined as 1.33.
Consider `OCc1ccccc1O[C@@H]1O[C@H](CO)[C@@H](O)[C@H](O)[C@H]1O` [Salicin], for which the “approximate change … (log10)” value (Biolog plate: PM2, Biolog well: D2) is 0.0215.
With `OC[C@H]1O[C@H](OC[C@H]2O[C@H](OC[C@H]3O[C@H](O[C@]4(CO)O[C@H](CO)[C@@H](O)[C@@H]4O)[C@H](O)[C@@H](O)[C@@H]3O)[C@H](O)[C@@H](O)[C@H]2O)[C@H](O)[C@@H](O)[C@H]1O` [Stachyose], the “approximate change … (log10)” value (Biolog plate: PM2, Biolog well: D5) is 1.37.
Take `C/C(=C/C(=O)O)C(=O)O` [Citraconic Acid]: under “Biolog plate: PM2, Biolog well: E3”, the “approximate change … (log10)” value is 0.472.
In the case of `CC(O)(CC(=O)O)C(=O)O` (stereo not drawn) [Citramalic Acid], the “approximate change … (log10)” value (Biolog plate: PM2, Biolog well: E4) amounted to 0.687.

For the origin of these results see the supplement of paper PMC11738630.
